TMEM16A act: activates or potentiates the mouse TMEM16A chloride channel; 0.3% of 340,000 active; B-score at 10 µM; HEK293 TMEM16A/YFP-H148Q/I152L, iodide quench fluorescence; active compounds read low;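 active = fluorescence-ratio B-score plate-corrected deviation score at least 3 library SD below zero, with starting fluorescence score within 5 deviations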;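 also: channel opened by trigger with iodide after compound preincubation; score built on the fluorescence ratio of max minus min over baseline; more negative score means more quench and so TMEM16A activation or potentiation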
TMEM16A inh: blocks the mouse calcium-activated chloride channel TMEM16A | Q8BHY3 | HEK293 TMEM16A/YFP iodide influx fluorescence, ionomycin | normalized B-score (activity score, 25-100; higher = stronger inhibition) at 10 µM | 1.2% of 310,000 active | AID 588511;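 active = ratio plate-corrected score three or more library SD toward inhibition, starting fluorescence score within five deviations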;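 also: score derived from kinetic fluorescence span divided by baseline fluorescence per well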
CHT inh: inhibitors of human choline transporter CHT. Q9GZV3. CHT-expressing cells, membrane potential dye, choline response; active compounds read low. B-score at 10 µM. 0.86% of 310,000 active. AID 488975;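 active = B-score over 3 SD under the library average, and starting fluorescence ratio not unusually high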;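 also: choline stimulus applied at its EC90 after an EC20 pre-addition; B-score computed on integrated fluorescence ratio after choline addition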
Target sequence (Q9GZV3 whole entry, looked up): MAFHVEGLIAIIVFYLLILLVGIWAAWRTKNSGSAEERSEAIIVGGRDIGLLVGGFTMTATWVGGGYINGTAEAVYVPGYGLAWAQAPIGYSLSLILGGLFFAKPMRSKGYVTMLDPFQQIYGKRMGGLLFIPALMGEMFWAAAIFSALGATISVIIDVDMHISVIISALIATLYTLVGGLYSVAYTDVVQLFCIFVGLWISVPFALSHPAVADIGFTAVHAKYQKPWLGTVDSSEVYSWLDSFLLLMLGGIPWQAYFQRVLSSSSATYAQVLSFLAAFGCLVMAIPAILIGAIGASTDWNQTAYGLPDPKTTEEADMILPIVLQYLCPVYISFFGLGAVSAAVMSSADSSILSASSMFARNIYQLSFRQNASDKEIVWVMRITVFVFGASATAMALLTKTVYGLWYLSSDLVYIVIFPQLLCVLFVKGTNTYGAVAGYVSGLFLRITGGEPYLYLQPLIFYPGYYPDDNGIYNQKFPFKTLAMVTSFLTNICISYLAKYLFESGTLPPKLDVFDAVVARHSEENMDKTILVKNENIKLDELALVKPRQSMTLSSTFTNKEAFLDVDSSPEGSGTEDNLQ
CHT allo act: human CHT allosteric activation; Q9GZV3; B-score at 10 µM; AID 488977; CHT-expressing cells, membrane potential dye, choline EC20; active compounds read high; LV-AA mutant CHT in HEK293 cells; 0.49% of 310,000 active;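 active = initial fluorescence not abnormally high and integrated response B-score, plate-corrected, over 3 SD above library mean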
Each line names hits and unclear results; the compound was inactive in the other large screens. The list is not random: actives were taken first. Their share in the collection is about 2.4%.

O=C(Cn1c2ccccc2c2nc3n(c(=O)c21)CCS3)Nc1ccccc1	TMEM16A act -32
CNc1nc2[nH]c(=O)c3c(c2s1)OC(N)=C(C#N)C3c1ccccc1 (stereo not given)	none
COc1ccc([C@H]2Oc3cc(O)cc(O)c3C(=O)C2[C@@H]2C(=O)c3c(O)cc(O)cc3O[C@@H]2c2ccc(OC)cc2)cc1 (stereo not given in full)	TMEM16A inh 100 (no result: TMEM16A act)
Cc1csc(NC(=O)Cc2nn(C)c(=O)c3ccccc23)n1	TMEM16A inh 25
O=C(Nc1ccc([N+](=O)[O-])cc1)Nc1ccc(N2CCOCC2)c2nonc12	TMEM16A inh 100
CCOc1ccc(NC(=O)COC(=O)c2ncc(Cl)c(Cl)c2Cl)cc1	none
COc1ccccc1-c1ccc(SCc2cccc(C)c2)nn1	TMEM16A inh 100
CCCSc1nnc(NC(=O)Nc2ccc(F)cc2)s1	TMEM16A inh 100
Cc1ccc(/C=C/C(=O)N2CCN(c3ncccn3)CC2)o1	none
O=C(NC(c1cccnc1)C(F)(F)F)c1cc(COc2ccc3c(c2)CCCC3)on1 (stereo not given)	TMEM16A inh 25
COc1ccc(NC(=O)c2c(Nc3ccccc3)sc(C(=O)c3ccc(F)cc3)c2N)cc1	TMEM16A inh 100
c1cn2cc(CN3CCOCC3)nc2s1	TMEM16A inh 25
CCn1c(=O)c2c(n3cnnc13)-c1ccccc1CC21CCCCC1	TMEM16A act -9.6
S=C(NCc1ccco1)Nc1ccc(Cl)c(Cl)c1	TMEM16A inh 25
CCOc1ccc(-c2nnn(CC(=O)N3CCCC3)n2)cc1OCC	none
CC(O)(Cc1ccccn1)Cc1ccccn1	none (no result: TMEM16A inh, CHT inh, CHT allo act)
COc1ccc(OCC(=O)N(Cc2ccco2)C2CCS(=O)(=O)C2)cc1 (stereo not given)	none
CCN(CC)S(=O)(=O)c1ccc(C(=O)OCn2nnc3ccccc3c2=O)cc1	TMEM16A inh 25
O=c1ccn(Cc2ccccc2)c(SCc2ccccc2)n1	none (no result: TMEM16A inh, CHT inh, CHT allo act)
CN(CCCC1CCCC1)C(=O)CC1C(=O)NCCN1Cc1ccc(F)cc1 (stereo not given)	none
OCC(O)C1OC(Nc2ccc(Cl)cc2)C(O)C1O (stereo not given)	none
CC(C)(C)OC(=O)N[C@@H](C(=O)OC(C)(C)C)c1ccc(C(F)(F)F)cc1	none (no result: TMEM16A inh, CHT inh, CHT allo act)
Cc1ccc(OCC(=O)N2CCC(C)CC2)c([N+](=O)[O-])n1	none (no result: TMEM16A inh, CHT inh, CHT allo act)
COCCn1c(C)cc(C(=O)CSc2ccc3ccccc3n2)c1C	TMEM16A inh 25
Cc1ccsc1C(=O)N/N=C/c1ccc2c(c1)OCO2	none
CN1CCN(S(=O)(=O)c2cccc(C(=O)NC3CCCC3)c2)CC1	none
c1ccc(-c2ccc(CNC3CC3)cc2)cc1	none
O=S(=O)(NCCCCCNS(=O)(=O)c1c(F)cccc1F)c1ccc2c(c1)OCCO2	none (no result: TMEM16A inh, CHT inh, CHT allo act)
CNc1nc2c(N)ncnc2n1[C@H]1O[C@@H](CO)[C@H](O)[C@@H]1O	CHT inh -7.6
CCOC(=O)c1c(NC(=O)CSc2nnc(C)s2)sc2c1CCN(C)C2	CHT allo act 7.6
COc1ccc(OC)c(C(c2nnnn2CCc2ccccc2)N2CCN(c3ccccc3)CC2)c1 (stereo not given)	TMEM16A act -8.48
Cc1cc(NC(=S)N(Cc2ccc(Br)cc2)Cc2ccc(C(=O)O)cc2)ccc1Cl	TMEM16A inh 25
CC(Sc1nnc2n1CCCCC2)C(=O)Nc1cccc(S(=O)(=O)N2CCOCC2)c1 (stereo not given)	none (no result: TMEM16A inh, CHT inh, CHT allo act)
CSc1ccc(CN(C)C(=O)c2cc(S(=O)(=O)NCc3ccccc3)ccc2C)cc1	none
COc1cccc(-c2nc(C=O)cs2)c1	CHT inh -5
C=CCn1c(SCC(=O)OC)nc2sc3c(c2c1=O)CCN(C)C3	CHT allo act 6.3 (no result: TMEM16A act)
CSCc1ccc(C(=O)N2CCCC(Nc3ccc4c(c3)OCCO4)C2)o1 (stereo not given)	none
C=CCN(CC=C)CCOc1cccc(Oc2ccccc2)c1	none
CC(C)[C@@H](NC(=O)C1CCN(C(=O)[C@@H]2CCCN2C(=O)OC(C)(C)C)CC1)C(=O)NCc1ccc(F)cc1	TMEM16A act -24.1
CCOC(=O)C(CCCCCOc1ccc([N+](=O)[O-])cc1)C(=O)OCC	TMEM16A inh 100
CC(=O)[C@@]1(O)CC[C@H]2[C@@H]3CCC4=CC(=O)CC[C@]4(C)[C@H]3[C@@H](O)C[C@@]21C	TMEM16A inh 100, CHT inh -6.6
COc1cc(C=C(c2nc3ccccc3s2)c2nc3ccccc3s2)ccc1O	TMEM16A act -6.7
Cc1cc2nc(NCCCO)n(CC(=O)c3cc(C(C)(C)C)c(O)c(C(C)(C)C)c3)c2cc1C	TMEM16A inh 100
O=C(NC1CCCCC1)C(c1ccco1)N(C(=O)C(F)(F)F)C1CC1 (stereo not given)	TMEM16A act -5.9
CC1Cc2ccccc2N1C(=O)CSc1nn2c(=O)c(C(C)(C)C)nnc2s1 (stereo not given)	TMEM16A act -37
CCCC(=O)N1CCN(c2ccc(NC(=O)c3cc4ccccc4o3)cc2Cl)CC1	TMEM16A inh 100, CHT inh -7.4
COC(=O)[C@H](Cc1ccccc1)NC(=O)O[C@@H]1C(=O)c2cc(Br)ccc2O[C@H]1c1cccc(OC)c1	none (no result: TMEM16A act)
Cc1ccc(NC(=O)/C(C#N)=C(\N)C(Cl)(Cl)Cl)nc1	TMEM16A act -11.1
COc1ccc(C2=NS(=O)(=O)N(C)C(C(=O)NCc3ccccn3)=C2)cc1OC	none
COc1cc(/C=C/C(=O)OCC(=O)N(CC(C)C)c2c(N)n(Cc3ccccc3)c(=O)[nH]c2=O)ccc1O	TMEM16A act -22 (no result: TMEM16A inh, CHT inh, CHT allo act)
Cc1nn(-c2ccccc2)c(Cl)c1/C=N/NC(=O)c1ccccc1NS(=O)(=O)c1cccs1	TMEM16A inh 100
Cc1ccc(S(=O)(=O)N(C)/N=C/C=C/c2ccccc2)cc1	none
CCC(C)NC(=O)CN1c2cccc3cccc(c23)S1(=O)=O (stereo not given)	TMEM16A act -7.2
O=C(NCc1ccco1)c1sc(=S)n2c1[nH]c(=O)c1ccccc12	TMEM16A inh 100
NS(=O)(=O)c1ccc(CCNC(=O)c2ccc(NS(=O)(=O)c3ccc4[nH]c(=O)[nH]c4c3)cc2)cc1	none
CN(CC(=O)OCC(=O)NC1CCCC1)S(=O)(=O)c1ccc(Cl)cc1	none (no result: TMEM16A inh, CHT inh, CHT allo act)
N#Cc1cccc(NC(=O)CCN2C(=O)C3CCCCC3C2=O)c1 (stereo not given)	none (no result: TMEM16A inh, CHT inh, CHT allo act)
CCCCn1nc2cc(C(=O)NCCc3ccc(C)cc3)ccc2c1OCC	none
Cc1ccc(C(C)C)cc1OCC(=O)N/N=C/c1ccc2c(c1)OCCO2	TMEM16A inh 100
Cc1cccc2[nH]c3c(N4CCC5(CC4)OCCO5)ncnc3c12	none
CCNC(=S)NNC(=O)c1cc(-c2cccc(C)c2)nc2ccccc12	none
NC(CSC1(c2ccc(Cl)cc2)c2ccccc2-c2ccccc21)C(=O)O (stereo not given)	none (no result: TMEM16A inh, CHT inh, CHT allo act)
Cc1ccc(N(CC(=O)Nc2c(C)n(C)n(-c3ccccc3)c2=O)S(C)(=O)=O)c(C)c1	none
Cc1cc(C(=O)N/N=C\c2cc(C(C)(C)C)ccc2O)n[nH]1	none
O=C(CSc1nnnn1-c1cccnc1)NCc1cccs1	none
CCCC(=O)O[C@]1(C(=O)COC(C)=O)CC[C@H]2[C@@H]3C[C@H](F)C4=CC(=O)C=C[C@]4(C)[C@@]3(F)[C@@H](O)C[C@@]21C	CHT inh -5
COc1ccc(OC)c(C(=O)CN2CCN(S(=O)(=O)c3ccc(Br)cc3)CC2)c1	CHT inh -6.55
CCCCCn1nc(C(=O)N(CC)c2c(N)n(CCCC)c(=O)[nH]c2=O)c2ccccc2c1=O	none (no result: TMEM16A inh, CHT inh, CHT allo act)
OCC1OC(n2cnc3c(N4CCCCC4)ncnc32)C(O)C1O (stereo not given)	none (no result: TMEM16A inh, CHT inh, CHT allo act)

Compound activity as filed in PubChem.
